Records with an inconclusive call do not appear. Calls of active or inactive are those of the source. The calls were made as follows, unless noted: active = hit-call score of the fitted dose curve at least 0.9, where 1 is the maximum; inconclusive = response in the unintended direction; inactive = score below 0.9.
Experiment: STM_H9_OrnCyssISnorm_ratio: Stemina devTOX quickPredict H9 human embryonic stem cell (hESC)-based Assay for Ornithine (ORN):Cystine (CYSS) Ratio (AID 2283714)
Summary of the method: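 Steps: H9 hESCs in pluripotent state dosed 72h, medium plus compound renewed every 24h; conditioned medium from the final 24h deproteinized in 40% acetonitrile; ORN and CYSS quantified by UPLC-HRMS with C13 spike-ins; ratio relative to vehicle.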

**Q.** With `Cn1c(=O)cc(Oc2ccc(F)cc2F)c2cnc(NCC(C)(C)O)nc21` as the molecule, how does the outcome read?
**A.** inactive

**Q.** Which outcome does the source give for `Fc1ccccc1[C@@H](F)COC1CCC(Nc2ncnc3[nH]ncc23)CC1` (some centres not stated) here?
**A.** inactive

**Q.** For `COc1ccc2sc(C(=O)Nc3nnn[nH]3)c(OC(C)C)c2c1`, which AC50 is on record?
**A.** 1.52 µM (active)

**Q.** With `COCCOCCOCCOC` as the molecule, how does the outcome read?
**A.** inactive

**Q.** Which AC50 does the source give for `CC[C@H](C)C(=O)O[C@H]1C[C@@H](C)C=C2C=C[C@H](C)[C@H](CC[C@@H]3C[C@@H](O)CC(=O)O3)[C@H]21` here?
**A.** 6.84 µM (active)

**Q.** With `CC(C)c1cccc(C(C)C)c1N1C(=O)c2ccc(O)cc2C1=O` as the molecule, how does the AC50 read?
**A.** 14.9 µM (active)

**Q.** Which AC50 does the source give for `COc1cccc(-c2ccc(/C=C\CN3CCCCCC3)cc2Cl)c1` here?
**A.** 3.97 µM (active)

Experiment: CEETOX_H295R_MTT_cell_viability: Viability Assessment in the CeeTox HT-H295R MTT Assay (AID 2283718; active = hit-call score of the fitted dose curve at least 0.9, where 1 is the maximum; inactive = score below 0.9;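 as to AC50: curve fitted both ways so AC50 may mark viability loss or gain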)
Summary of the method: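 MTT reduction (0.5 mg/ml, 4 h at 37 C; absorbance at 570 and 650 nm) gave viability as background-corrected percent change versus controls. H295R cells had 48 h forskolin (10 uM) prestimulation, then 48 h chemical exposure at 0.1% DMSO.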

**Q.** With `Cn1c(=O)cc(Oc2ccc(F)cc2F)c2cnc(NCC(C)(C)O)nc21` as the molecule, how does the outcome read?
**A.** inactive

**Q.** With `Fc1ccccc1[C@@H](F)COC1CCC(Nc2ncnc3[nH]ncc23)CC1` (some centres not stated) as the molecule, how does the AC50 read?
**A.** 6.77 µM (active)

**Q.** Which outcome does the source give for `CC[C@H](C)C(=O)O[C@H]1C[C@@H](C)C=C2C=C[C@H](C)[C@H](CC[C@@H]3C[C@@H](O)CC(=O)O3)[C@H]21` here?
**A.** inactive

**Q.** Which AC50 does the source give for `CC(C)c1cccc(C(C)C)c1N1C(=O)c2ccc(O)cc2C1=O` here?
**A.** 3.83 µM (active)

**Q.** For `COc1cccc(-c2ccc(/C=C\CN3CCCCCC3)cc2Cl)c1`, which outcome is on record?
**A.** inactive

From PubChem BioAssay (EPA / NIEHS)
